# Screening results as filed in PubChem BioAssay.
# PAX8 inh HTS: lowers PAX8-driven luciferase in RMG-I cells | RMG-I TPO-luciferase reporter, SteadyGlo, 24 h | inhibition, % at 12.6 µM | 360,000 tested, 1.2% active | AID 652154;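 active means mean replicate inhibition at least 60% with every replicate also reaching 60%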;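 further: luciferase light reporting Pax8 driven TPO promoter activity; plate controls were median of neutral control wells for no effect and mitoxantrone controls for full effect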
# Gli-Sufu block: blocks Gli-Sufu signaling in a luciferase reporter | inhibition, % at 5 µM | 340,000 tested, 0.74% active | AID 588413 | Sufu-KO-LIGHT fibroblasts, Gli luciferase reporter luminescence;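 active means inhibition above about 55%, limit read from the data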;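 further: 0% = DMSO-treated cells and 100% = wells with medium but no cells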
# Mdm2-MdmX inh: inhibitors of human Mdm2/MdmX interaction. O15151+Q00987. SaOS-2 split-luciferase Mdm2/MdmX complementation, luminescence. inhibition, % at 8 µM. 330,000 tested, 3% active;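 active means inhibition of at least 50% at 8 µM in the primary screen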
# Shn3 3UTR inh: Schnurri-3 reporter inhibition in Clone20 osteoblasts; Clone20 osteoblast Shn3 3'UTR firefly luciferase, 24 h; inhibition, % at 12.5 µM; 360,000 tested, 0.52% active;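 active means mean inhibition of at least 75% with every replicate also reaching 75%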;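 further: 0% = median of neutral control wells and 100% = pilot-screen positive control compound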
# CSC inhib: cancer stem cell inhibition. cancer stem cell-like cells viability, luminescence. inhibition, % at 7.5 µM. 300,000 tested, 1.1% active. AID 2717; in the data active means inhibition above about 75%; tested in HMLE shEcad cells
# Beta apoptosis: blocks beta cell apoptosis; INS-1E cytokine-induced death, ATP luminescence, 48 h; percent of positive-control rescue, neutral wells zero; protection from apoptosis, % (no concentration beside the values); 300,000 tested, 0.8% active; AID 435005;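 active means Every replicate reaches about 75%, or at least half do and their mean reaches it too, limit read from the data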;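 further: 0% = cytokine-treated negative control wells and 100% = positive control rescue; higher means more ATP so stronger rescue from cytokine killing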
# Gli antag conf: Gli-SUFU antagonism confirmation, single concentration; Sufu-KO-LIGHT cells, Gli luciferase reporter, luminescence; 2,500 tested, 40% active; inhibition, % at 5 µM; AID 602428; shares compounds with Gli-Sufu block;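 active means mean inhibition at 5 µM reaching about 45%, limit read from the data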;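 further: plate controls were DMSO-treated cells for no effect and wells lacking cells for full effect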
# Gli cytotox: counter-screen for Gli-SUFU antagonists: cytotoxicity. shares compounds with Gli-Sufu block. Sufu-KO-LIGHT cells cytotoxicity, ATP luminescence. cytotoxicity, % at 5 µM. 2,500 tested, 32% active;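 active means mean cytotoxicity at 5 µM above about 25%, limit read from the data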;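 further: cells exposed to compound overnight for roughly 16 to 18 hours; plate controls were DMSO wells with cells for no effect and medium without cells for full effect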
# Wnt3a cs: counter-screen for Gli-SUFU antagonists: Wnt3a reporter inhibition. AID 651995. Wnt-LIGHT cells, Wnt3a-driven luciferase reporter, luminescence. shares compounds with Gli-Sufu block. 2,500 tested, 20% active. inhibition, % at 6.25 µM;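 active means mean inhibition above about 25%, limit read from the data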
# Numbers without * were called inactive; · = no result shown. Only some compounds are listed: those with a hit (about 4% of all), similar ones and a draw of the others.
SMILES,PAX8 inh HTS,Gli-Sufu block,Mdm2-MdmX inh,Shn3 3UTR inh,CSC inhib,Beta apoptosis,Gli antag conf,Gli cytotox,Wnt3a cs
COC(=O)c1ccc(CSC2=NC[C@@H]3[C@@H]4C(=O)N(Cc5ccccc5)C(=O)[C@@H]4[C@](Cc4ccccc4)(C(=O)OC)N23)cc1,3.8,23.2,49.3,14.9,·,·,·,·,·
CC1Cc2ccccc2N1S(=O)(=O)c1cnc(Cl)c(Cl)c1 (stereo not drawn),29.8,2.8,30.2,-15.0,0.4,-3.4,·,·,·
COc1ccccc1NC(=O)N1CCCCN2[C@H](C1)[C@H](c1ccc(-c3cccc(C)c3)cc1)[C@@H]2CO,35.1,·,·,·,·,·,·,·,·
O=C(c1ccccc1)N1C[C@@H]2[C@H](c3ccccc31)[C@H](CO)N2C(=O)c1ccccn1,-16.5,·,·,·,·,·,·,·,·
CCOC(=O)CNC(=O)c1c(C)nn(-c2ccccc2)c1Cl,-23.7,94.7*,-19.5,-3.7,-0.2,3.4,12.1,21.9,-11.2
CN1CCN(CCC(=O)Nc2ccc(Br)cc2)CC1,0.9,84.4*,-13.9,6.6,-4.6,-11.0,11.2,16.1,-15.8
COc1ccc2c(COC(=O)c3cccc(S(=O)(=O)NCC(C)C)c3)cc(=O)oc2c1,-8.2,9.6,9.0,6.1,0.4,-5.2,·,·,·
Cc1c(C(=O)N2CCN(c3ccc([N+](=O)[O-])cc3)CC2)oc2ccccc12,11.5,9.9,10.2,12.3,·,10.5,·,·,·
CN1/C(=C\C(=S)NC(=O)c2ccccc2Cl)C(C)(C)c2ccccc21,2.0,72.9*,-5.3,76.6,57.3,99.7*,55.1*,31.3*,30.1*
O=C1OCC2=C1C(c1ccc3c(c1)OCO3)Sc1ccccc1N2 (stereo not drawn),·,1.4,11.5,25.0,-3.0,-1.1,·,·,·
COc1ccccc1-c1c(-c2ccc(O)cc2O)n[nH]c1C(F)(F)F,14.1,50.5,5.7,90.8*,1.4,65.5,62.9*,23.6,31.1*
CCN1CC2=C(OC(N)=C(C#N)C2c2cccs2)/C(=C\c2cccs2)C1 (stereo not drawn),·,76.5*,-4.3,9.9,-2.2,0.1,22.4,8.2,-33.4
CCOC(=O)c1c(C)[nH]c(C(=O)N/N=C/c2ccc(Br)cc2)c1C,27.6,52.1,45.9,8.0,68.6,26.0,50.4*,60.7*,-18.1
O=C(O)c1ccc(NC(=O)c2cccc(C(=O)Nc3ccc(C(=O)O)cc3)n2)cc1,2.1,65.6*,-26.7,2.6,4.0,-6.6,15.8,12.6,9.1
C/C(=N\Nc1ccc(S(=O)(=O)Nc2ccc(Cl)cc2)cc1[N+](=O)[O-])c1ccc(N2CCOCC2)cc1,3.9,5.7,20.3,-11.5,-1.1,18.2,·,·,·
NC(=O)c1ccc(N2CCCCC2)c(N2C(=O)C3CC=CCC3C2=O)c1 (stereo not drawn),·,53.0,5.8,-7.1,-5.6,1.0,20.8,1.6,5.5
COc1ccc(NC(=O)Nc2ccc3c(c2)C(=O)N([C@@H](C)CO)C[C@H](C)[C@H](CN(C)Cc2ccncc2)OCCCC[C@@H](C)O3)cc1,-10.5,·,·,·,·,·,·,·,·
COc1cc(OC)c(/C=N/NC(=O)COc2cccc3cccnc23)c(OC)c1,4.2,56.1*,7.0,3.0,-4.8,-0.1,13.1,-11.2,7.9
CCOC(=O)c1c(CN2CCCCC2)n(C)c2cc(Br)c(OC)cc12,·,7.5,-26.5,6.9,1.0,9.6,·,·,·
COc1ccc(C)cc1-n1nnnc1SCn1nnc2ccccc2c1=O,9.5,57.5*,14.1,81.4,-10.3,49.6,64.3*,30.7*,31.7*
O=C(C[C@@H]1C[C@H]2c3cc(NC(=O)Cc4ccncc4)ccc3O[C@H]2[C@@H](CO)O1)NCc1ccc(-c2ccccc2)cc1,42.7,·,·,·,·,·,·,·,·
COc1ccccc1-c1ccc([C@@H]2[C@H]3CN(S(=O)(=O)c4cn(C)cn4)CCCCN3[C@H]2CO)cc1,6.9,·,·,·,·,·,·,·,·
CCCC#Cc1ccc2c(c1)O[C@H](CN(C)C(=O)Nc1ccccc1F)[C@@H](C)CN([C@H](C)CO)S2(=O)=O,-7.0,·,·,·,·,·,·,·,·
Cc1c(NS(=O)(=O)c2ccc(NC(=O)CCC(=O)O)cc2)c(=O)n(-c2ccccc2)n1C,0.1,62.6*,21.9,2.6,-6.0,-10.6,5.2,14.1,-33.2
COc1ccc(CN(C)C[C@H]2OCc3cnnn3CCCC(=O)N([C@@H](C)CO)C[C@H]2C)cc1,-9.7,·,·,·,·,·,·,·,·
SMILES,PAX8 inh HTS,Gli-Sufu block,Mdm2-MdmX inh,Shn3 3UTR inh,CSC inhib,Beta apoptosis,Gli antag conf,Gli cytotox,Wnt3a cs
Cc1ccc(CN2CCC(CNC(=O)Nc3ccccc3F)CC2)cc1,4.3,50.3,21.0,17.8,1.1,3.5,31.0,9.0,-9.0
CCOC(=O)c1c(CC(C)C)csc1NC(=O)COC(=O)c1cc(OC)c(OC)cc1[N+](=O)[O-],-7.8,56.0*,19.5,35.0,3.2,21.6,31.7,16.8,-33.5
O=C(C[C@@H]1C[C@@H]2c3cc(NC(=O)Cc4ccncc4)ccc3O[C@@H]2[C@@H](CO)O1)NCCN1CCCCC1,23.8,·,·,·,·,·,·,·,·
CC(C)NC(=O)N(C)C[C@H]1OCCCC[C@H](C)Oc2ccc(NS(=O)(=O)c3cn(C)cn3)cc2C(=O)N([C@@H](C)CO)C[C@@H]1C,-33.2,·,·,·,·,·,·,·,·
CC(C)(C)c1[nH]nc2c1C(c1ccco1)C(C#N)=C(N)O2 (stereo not drawn),-0.3,53.8,-35.8,-14.8,-11.7,-6.9,10.5,24.0,-13.3
C[C@H]1CN([C@@H](C)CO)C(=O)Cc2cc(NS(=O)(=O)c3ccc(F)cc3)ccc2O[C@H]1CN(C)S(=O)(=O)c1ccc(Cl)cc1,-14.3,·,·,·,·,·,·,·,·
COc1ccc2c(c1)nc(SCC(=O)C(C)(C)C)n2C,·,63.8*,29.6,-22.5,-1.4,-2.3,23.9,5.8,-5.5
C[C@@H]1CCCCO[C@H](CN(C)Cc2ccc(Cl)c(Cl)c2)[C@@H](C)CN([C@H](C)CO)C(=O)c2cc(NC(=O)Nc3ccc(F)cc3)ccc2O1,22.0,·,·,·,·,·,·,·,·
COc1ccc(C)cc1-n1nnnc1SCc1cc(=O)n2cc(C)ccc2n1,·,57.9*,29.1,80.1,8.7,40.3,57.0*,36.6*,6.2
CN(C)CCCN(Cc1cc2cc3c(cc2[nH]c1=O)OCO3)C(=S)Nc1ccccc1,3.2,40.7,6.0,3.5,-6.4,-8.8,·,·,·
CN1/C(=C/C(=S)NC(=O)C2(C)CC2(Cl)Cl)C(C)(C)c2ccccc21 (stereo not drawn),17.9,60.5*,35.3,77.4,8.9,49.3,24.1,26.2*,0.6
CCOc1ccc(C(O)(CCC(C)C)C(CN2CCOCC2)c2ccccc2)cc1 (stereo not drawn),-10.5,-11.3,20.9,20.0,8.2,3.3,·,·,·
C[C@H]1CN([C@@H](C)CO)C(=O)c2ccccc2-c2ccccc2CO[C@H]1CN(C)C(=O)Nc1cccc(Cl)c1Cl,11.9,·,·,·,·,·,·,·,·
O=c1cc(CN2CCN(c3ccccc3F)CC2)c2cc(O)c(-c3ccccc3)cc2o1,25.3,8.1,2.9,-4.4,-3.7,-3.7,·,·,·
COc1ccc(CNCC(O)(c2ccc(F)cc2)c2ccc(F)cc2)cc1OC,14.3,64.5*,43.9,79.7,7.4,18.4,22.7,36.0*,-41.0
CCOc1ccc(CCNC(=O)CSc2nnnn2C)cc1OCC,9.0,14.2,22.3,0.8,2.8,-13.0,·,·,·
CO[C@H]1CN(C)C(=O)c2cc(NC(=O)NC(C)C)ccc2OC[C@@H](C)N(CCC(F)(F)F)C[C@@H]1C,-4.2,·,·,·,·,·,·,·,·
